The record followed here is the supplement of paper PMC6555819.

This assay concerns VDR:RXRa (NR concentration 270 nM, RXRa partner concentration 90 nM). The assay is described as follows: PBM binding z-score (relative to random genomic background probes); higher = stronger binding; sequences stand for … in GC…GCGATTGACAGCGTAGAATGAAGG
How it is done: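 Protein-binding microarray (Agilent 4x180K custom design, double-stranded 60-nt probes: 5' GC cap, 34-nt variable region, 24-nt constant primer region; full probe sequence given). Purified or IVT nuclear receptor:RXRα heterodimers (3:1 NR:RXRα, mostly 270:90 nM) or homodimers were incubated for 1 h in PBS with 2% milk and no ligand, then detected with Alexa488 antibodies. Fluorescence from o1-orientation probes (~5 replicates averaged) was converted to z-scores against 500 random hg19 background probes. Variable regions are seed direct-repeat (DR0–DR5) sites, all their single-nucleotide variants and half-site ablations.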
Take CCTTACGGGTCCCGAGGTTATAGCACGACGAGCG: the PBM binding z-score is 0.198.
Sequence TAGCCTAGGTCATGCGGACCAGTATAGTGTCGGC registered a PBM binding z-score of 1.99.
For the sequence GCAGACAGGTGAAATGCAGGTAACTCAGGGTGGC, the PBM binding z-score was -0.417.
CAGCCTAGGTCAGGGCCAGTAGAGGAGGAACGTT had a PBM binding z-score of -0.0759.
In turn, GCATATAGGTAATACACGGTGAAAGTCCGATTGT returned a PBM binding z-score of -0.0227.
AGAATGAGGTTATACGTAAATCAGGGAAGAAAGT: the PBM binding z-score came out at 1.21.
For the sequence GCTACTAGGTCAACTGATGGTCAGCTAAAGCTCG, the PBM binding z-score is 1.79.
Under ATCTCTAGGTAAAGATATTTCAGTGAATGCAAAT stands 0.441; under GCTGCTTGGTCAACTGATGGTCAGCTAAAGCTCG, -0.687; under TGTCAAATTTCAAAGGTAACGTAAGTATCCACAC, 0.605.
For ATCGAAAGGTCGACGAGGTGGGTATACACCGTTT, the PBM binding z-score worked out at 4.34.
Take ACTTACGGGTCAACGAGGTTATAACACGCGTATA: the PBM binding z-score was determined as 7.9.
As for CCGAGTAGGTTATGCGGCATTCAGGCAACGGTGA, the PBM binding z-score is -0.251.
Turning to ACTAGCAGGGCAAGTTTGGGTCACTCAAACAAAG, the PBM binding z-score stood at 1.32.
In the case of GCTCGGAGGACAAGATCAGAGCTTTGTCCGTAGA, the PBM binding z-score was -0.806.
Consider CCGCCTGGGGCAAAGGTTACCATACTCAGTACGA, for which the PBM binding z-score turned out to be 1.48.
Sequence CGTACTAGGTCATTGACAGGACAGTGAATAGTAA yielded a PBM binding z-score of 2.09.
The sequence TCATATAGGTAAAAGGTGCAAGTCGGTGTGGTAA came in with a PBM binding z-score of 1.09.
Sequence ATCGAAAGGTCGCCGAGGTGAGTATACACCGTTT displayed a PBM binding z-score of 5.39.
For TATAGAGGGTCAAAGGCCAGAGTACGAATGTCGA, the PBM binding z-score worked out at 3.83.
On to TCAGACAGGTAAAGGTAACTCAGGTACGCAGTCG, for which the PBM binding z-score worked out at 1.44.
As for ATCGAAAGGTCGAAGGTGAGGATACCCACCCGAA, the PBM binding z-score amounted to 2.71.
As for GTACCAAGGTGATTAGGTCGTTGATGAGTAGGCG, the PBM binding z-score was determined as 0.223.
Regarding ACTCGGAGGACAAAGGTCCGAGCTACGCCAGTGA, the PBM binding z-score was -0.323.
Under CCTAGTTTGTCAGGAGGTCACACACCGGATATGA stands 4.19; under ATCGAAAGGTCGACGATGTGAGTATACACCGTTT, 2.51.
Consider CGAACTAGGTCATTGACAGGACAGCGAATAGTAA, for which the PBM binding z-score stood at 2.05.
In turn, ATACCAAGGTGATCGTGAGGTCGCTGATACTAAC yielded a PBM binding z-score of 2.39.
Under CCTTCTGGGCCAAGGTCATTGATCAGTCAAAGCA stands 3.17; under TCATATAGGTAAACAAGTGAAAGTCCGTAAGTTA, 1.09.
The sequence TTACCAAGGTGAGCTGAGGTCGTTGGTCCAACTC showed a PBM binding z-score of 3.79.
GATACAGGGTCAGCTAGAGGCCGGAGTATGGAAA gave a PBM binding z-score of 2.8.
Under GCTAGCAGGCCATTCGGGTCACTCAATGACGGGC stands 3.27.
The sequence TCTTATAGATCAAGCAGGTTAAGAAAGCCTGAGT registered a PBM binding z-score of 0.894.
CTTGCTAGGTCAATGGTCAGCTAAAGCAGCTCGC registered a PBM binding z-score of 0.921.
On to TCTAGTTGGTCAAAGGTCACAAACTCGAAATGCG, for which the PBM binding z-score came out at 5.17.
As to CCTCGGAGGACAGCAGGAGGTCAGAGCTGCCAGA, the PBM binding z-score turned out to be 1.09.
Take ATCTCTAGGAAACCAAGTTCAGTGAATGCCGAAC: the PBM binding z-score was determined as 1.49.
As for GCTAGCAGGCCATTTGGGTCACTCACTGACGGGC, the PBM binding z-score stood at 0.766.
With GCTGCTAGGTCAGCTTGGTCAGCTAACGGGTACG, the PBM binding z-score is 0.54.
